Compound activity deposited in PubChem BioAssay by National Center for Advancing Translational Sciences (NCATS).
In the library only some 10% were active in any assay of this set; here they are far more common.
JMJD2A Tudor: blocks the human JMJD2A Tudor domain; O75164; AlphaScreen JMJD2A-Tudor / H3K4me3 peptide binding; Potency, µM (top dose mostly 114 µM), without a hit: at the top dose activity change, negative = inhibition, actives largely listed as inhibitors; 390,000 tested, 4.4% active; AID 504339; further: potency means the concentration at half of the fitted maximal effect; on the % scale 0 is the no-effect control and ±100 the full control effect; nearly all actives have a fitted effect of over 50% in size
Target sequence (O75164 whole entry, looked up, the tested form may be a part): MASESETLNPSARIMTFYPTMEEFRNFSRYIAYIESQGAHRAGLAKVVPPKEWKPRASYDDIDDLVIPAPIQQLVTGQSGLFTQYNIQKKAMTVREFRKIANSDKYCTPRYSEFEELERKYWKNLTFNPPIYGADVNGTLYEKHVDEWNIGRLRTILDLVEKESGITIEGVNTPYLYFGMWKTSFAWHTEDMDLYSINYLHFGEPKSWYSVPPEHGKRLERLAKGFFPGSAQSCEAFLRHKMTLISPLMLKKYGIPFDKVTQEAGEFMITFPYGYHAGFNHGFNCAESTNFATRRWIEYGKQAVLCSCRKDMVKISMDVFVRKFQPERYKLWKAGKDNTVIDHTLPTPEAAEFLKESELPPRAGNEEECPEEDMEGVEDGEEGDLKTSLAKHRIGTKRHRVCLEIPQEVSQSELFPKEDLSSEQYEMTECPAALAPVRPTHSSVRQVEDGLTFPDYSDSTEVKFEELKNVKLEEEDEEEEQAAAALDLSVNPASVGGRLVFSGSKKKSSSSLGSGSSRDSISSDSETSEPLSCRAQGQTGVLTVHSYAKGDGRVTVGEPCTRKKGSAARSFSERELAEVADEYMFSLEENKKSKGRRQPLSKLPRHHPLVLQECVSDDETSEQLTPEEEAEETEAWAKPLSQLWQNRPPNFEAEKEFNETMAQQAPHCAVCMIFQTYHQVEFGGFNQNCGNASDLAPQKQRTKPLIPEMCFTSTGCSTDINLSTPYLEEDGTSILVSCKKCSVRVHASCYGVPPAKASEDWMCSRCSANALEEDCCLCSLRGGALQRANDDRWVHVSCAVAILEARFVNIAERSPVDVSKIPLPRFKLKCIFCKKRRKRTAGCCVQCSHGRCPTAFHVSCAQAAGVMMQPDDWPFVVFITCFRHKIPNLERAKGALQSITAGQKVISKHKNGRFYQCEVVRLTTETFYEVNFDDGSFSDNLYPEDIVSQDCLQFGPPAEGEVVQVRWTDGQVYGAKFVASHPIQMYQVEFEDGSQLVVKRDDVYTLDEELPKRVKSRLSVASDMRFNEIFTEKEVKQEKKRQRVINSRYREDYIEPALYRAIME
HP1b chromo inh: blocks HP1-beta chromodomain binding to methylated histone tails; AlphaScreen HP1-beta / biotin-H3K9me3 peptide binding; 390,000 tested, 0.56% active; Potency, µM (highest dose often 114 µM), for the others: top-dose activity change, negative = inhibition, hits mostly inhibitors; further: potency means the concentration at half of the fitted maximal effect; nearly all actives have a fitted effect of over 70% in size
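HP1-beta protein (50 nM final) preincubated 30 min at room temperature with biotinylated H3(1-18)K9me3 peptide (50 nM) in PBS pH 7.4, 0.01% Tween-20, then compound added for 30 min. AlphaScreen streptavidin donor/nickel chelate acceptor beads (10 ug/mL final), 30 min dark, luminescence read.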
Six1-Eya2 inh: blocks human Six1 binding to Eya2 | Q15475+O00167 | activity change, % (test concentration not listed) | AID 651725 | 360,000 tested, 0.56% active | AlphaScreen GST-Six1/His-Eya2 binding, biochemical; stronger effect = lower value; in the data active means activity change below about -65%; inconclusive means mostly about -30% to -63%; further: on the % scale 0 is the no-effect control and ±100 the full control effect
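Homogeneous AlphaScreen proximity assay pairing GST-Six1 with His-tagged Eya2 (added as 5X mix: 250 nM and 500 nM) in 50 mM Tris pH 8.0, 300 mM NaCl, 1 mM TCEP. Glutathione donor and nickel acceptor beads; 1 h, 37 °C, dark.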
G9a inh: inhibitors of human histone lysine methyltransferase G9a. Q96KQ7. G9a H3K9 monomethylation, AlphaScreen, 2 h. Potency, µM (doses to about 102 µM), inactives show at the highest dose activity, negative = inhibition, most hits filed as inhibitors. 350,000 tested, 8.8% active. AID 504332; further: potency means the concentration at half of the fitted maximal effect; on the % scale 0 is the no-effect control and ±100 the full control effect; nearly all actives have a fitted effect of over 75% in size
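Quantitative HTS format: methyltransferase activity on a biotin-tagged H3K9 peptide is measured by AlphaScreen, using a rabbit anti-monomethyl-H3K9 antibody with streptavidin donor and anti-IgG acceptor beads. Final levels are 20 nM enzyme, 500 nM peptide, 20 uM SAM; 2 h RT.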
CtBP-E1A inh: CtBP/E1A binding inhibition | AlphaScreen GST-E1A/His-CtBP binding, 1536-well; stronger effect = lower value | activity change, % (no concentration beside the values) | 340,000 tested, 0.49% active; in the data active means activity change below about -65%; inconclusive means mostly about -30% to -63%; further: on the % scale 0 is the no-effect control and ±100 the full control effect
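In 5 uL wells, 23 nL compound meets equimolar GST-E1A and His-CtBP (5X stock 125 nM each) for 2 h, 37 °C. Beads (5X, 50 ug/mL) then 1 h, 37 °C, dark.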
BAZ2B block: blocks human BAZ2B; Q9UIF8; AlphaScreen BAZ2B-H3K14Ac peptide displacement; Potency, µM (top dose mostly 114 µM), for inactives: at the highest dose activity change, negative = inhibition, actives largely listed as inhibitors; 360,000 tested, 4.4% active; AID 504333; further: potency means the concentration at half of the fitted maximal effect; on the % scale 0 is the no-effect control and ±100 the full control effect; nearly all actives have a fitted effect of over 60% in size
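BAZ2B (50 nM) with biotin-H3(5-23)K14Ac peptide (50 nM) in PBS pH 7.4, 0.01% Tween-20, preformed 30 min, then compound 30 min at room temperature; top concentration 110uM. AlphaScreen streptavidin donor/nickel chelate acceptor beads (10 ug/mL final), 20 min dark, signal read.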
* hit, by the source's call; ? = inconclusive; . = not tested or not shown; [ ] = remark or other dose. Unless noted, the call rests on the fitted dose curve; in most records, active means well fitted inhibition curve with a large enough effect; inconclusive means small, poorly fitted or top-dose-only effect; inactive means no such curve, though single readings can be large or run the other way.

SMILES | JMJD2A Tudor | HP1b chromo inh | Six1-Eya2 inh | G9a inh | CtBP-E1A inh | BAZ2B block
COc1ccc(/C=C/CN2CCN(CC(C)C)C(CCO)C2)cc1 (stereo not drawn) | -14% | 24% | -10 | ? | -18 | -2%
c1cncc(-c2nn3c(Cn4cnc5ccccc54)nnc3s2)c1 | 89µM* | ? | 2 | ? | 11 | -8%
Cc1ccc(NC(=O)CC2S/C(=N/N=C3/NC(=O)CS3)NC2=O)cc1 (stereo not drawn) | ? | 44% | -75* | ? | -23 | 56µM*
Cc1ccc2sc(NNC(=O)c3cc(-c4cccs4)nc4ccccc34)nc2c1C | . | . | . | 32µM* | . | 5%
COc1ccc(S(=O)(=O)N2CCN(CC(=O)Nc3c(C)n[nH]c3C)CC2)cc1OC | 0.89µM* | ? | 13 | . | -4 | .
CC(=O)c1cccc(NC(=O)C2CCCN(c3nnc(-n4cccc4)s3)C2)c1 (stereo not drawn) | -11% | 12% | . | -6%[59 µM] | . | -3%[57.1 µM]
COc1ccc(S(=O)(=O)Oc2ccc3c(c2)O/C(=C\c2cccnc2)C3=O)cc1 | ? | -24% | 4 | 40µM* | 2 | ?
Cc1ccc(S(=O)(=O)c2nnn3c2nc(NC(C)C)c2sccc23)cc1 | -3% | 36% | . | -13%[59 µM] | . | -20%
CCOc1cc(N2CCOCC2)c(OCC)cc1NC(=O)Cn1cnnn1 | -21% | 22% | 0 | . | -5 | .
O=C(CSc1ncnc2ccccc12)N1CCCC1 | -12% | 30% | 24 | -19% | -23 | -4%
CCCCC(OC(=O)CNC(=O)c1ccccc1)C(=O)Nc1cc(C(F)(F)F)ccc1Cl (stereo not drawn) | -12% | . | . | . | . | .
COc1cc(/C=C2/S/C(=N/S(=O)(=O)c3ccccc3)NC2=O)c([N+](=O)[O-])cc1OC | -28%[57.1 µM] | -4% | -17 | -12%[12.7 µM] | -27 | 71µM*
CCOC(=O)CN1C(=O)CC(c2ccc([N+](=O)[O-])cc2)C1=O (stereo not drawn) | -3% | 28% | 0 | 45µM* | 2 | -2%
O=C(CSc1oc(-c2ccccc2)nc1S(=O)(=O)c1ccc(Cl)cc1)c1ccccc1 | ? | 3% | . | 11µM* | . | -6%
CN(CC(=O)Nc1ccc(Cl)cc1F)S(=O)(=O)c1ccc2c(c1)n(C)c(=O)c(=O)n2C | -8% | 32% | . | ? | . | -7%
CCOc1ccc(C2=NC(c3cccs3)=Nc3ccc(C(C)C)cc3N2)cc1 | 20µM* | -25% | . | 10µM* | . | 22µM*
COCCNC(=O)CCCC(=O)NCCOC | 25µM* | 51% | 4 | 20%[59 µM] | 2 | 8%
O=C(CSc1nc2ccc([N+](=O)[O-])cc2[nH]1)NC1CCCCCC1 | -31% | -2% | -7 | 45µM* | -10 | 2%
COC(=O)COc1ccc2c(c1)O/C(=C\c1ccco1)C2=O | ? | -19% | -16 | 25µM* | 5 | ?
CC(C)CC(=O)N1c2nc(C(C)C)nn2C2(CCCCC2)[C@@H]2CCCC[C@@H]21 | -1% | 40% | . | 0%[59 µM] | . | -1%
CN(C)CCSc1nnc2[nH]c3ccccc3c2n1 | -9% | 26% | -17 | 1.4µM* | -21 | -4%
COc1cc2c(cc1OC)CN(CC(=O)Nc1ccc(C)cc1)CC2 | -17% | 26% | -5 | ? | 2 | -36%
Cc1ccc(NCc2cccn2-c2nnc(N3CCCCCC3)s2)cc1 | ? | -16% | . | -34%[59 µM] | . | -8%[57.1 µM]
OC[C@H]1O[C@@](CO)(O[C@H]2O[C@H](CO)[C@@H](O)[C@H](O)[C@H]2O)[C@@H](O)[C@@H]1O | . | . | . | -4%[12.7 µM] | . | .
Cc1cc(C)cc(C(=O)NN2CCOCC2)c1 | -7% | 25% | 8 | 12%[59 µM] | 4 | 12%
Cc1ccc2oc(C(=O)N(C)Cc3ccc(C)o3)c(C)c2c1 | ? | -14% | -3 | 8.9µM* | 2 | -16%[57.1 µM]
O=C(NC(=S)NNC(=O)c1ccco1)c1ccc(Br)cc1 | 2% | 6% | -9 | 22µM* | . | -3%[57.1 µM]
